# Experimental data from the supplement of paper PMC3545927.
# The other results are listed elsewhere or left out. The hit rate among all sequences tested is not known here.
# Target: furin, P09958
# Assay: furin cleavage Z-score vs untreated control; higher = more cleavage, active = 3.5 or more, inactive = 1 or less, 8 variable residues between constant flanks
# In short: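 Sequencing of released DNA, tagged with adapters by PCR, gave read counts used as abundance. That DNA was freed when purified furin cut N-terminally bead-bound 8-mer peptides fused to a cDNA oligonucleotide, in 0.01 ml reactions at 1:10 enzyme:substrate in 50 mM HEPES pH 7.5 with CaCl2 and NaCl, lasting 7.5, 15 or 30 min. The cleavage Z-score was the lowess-adjusted log count versus furin-free reactions, scaled by median absolute deviation.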
# Sequence of furin, P09958 (P09958 whole entry): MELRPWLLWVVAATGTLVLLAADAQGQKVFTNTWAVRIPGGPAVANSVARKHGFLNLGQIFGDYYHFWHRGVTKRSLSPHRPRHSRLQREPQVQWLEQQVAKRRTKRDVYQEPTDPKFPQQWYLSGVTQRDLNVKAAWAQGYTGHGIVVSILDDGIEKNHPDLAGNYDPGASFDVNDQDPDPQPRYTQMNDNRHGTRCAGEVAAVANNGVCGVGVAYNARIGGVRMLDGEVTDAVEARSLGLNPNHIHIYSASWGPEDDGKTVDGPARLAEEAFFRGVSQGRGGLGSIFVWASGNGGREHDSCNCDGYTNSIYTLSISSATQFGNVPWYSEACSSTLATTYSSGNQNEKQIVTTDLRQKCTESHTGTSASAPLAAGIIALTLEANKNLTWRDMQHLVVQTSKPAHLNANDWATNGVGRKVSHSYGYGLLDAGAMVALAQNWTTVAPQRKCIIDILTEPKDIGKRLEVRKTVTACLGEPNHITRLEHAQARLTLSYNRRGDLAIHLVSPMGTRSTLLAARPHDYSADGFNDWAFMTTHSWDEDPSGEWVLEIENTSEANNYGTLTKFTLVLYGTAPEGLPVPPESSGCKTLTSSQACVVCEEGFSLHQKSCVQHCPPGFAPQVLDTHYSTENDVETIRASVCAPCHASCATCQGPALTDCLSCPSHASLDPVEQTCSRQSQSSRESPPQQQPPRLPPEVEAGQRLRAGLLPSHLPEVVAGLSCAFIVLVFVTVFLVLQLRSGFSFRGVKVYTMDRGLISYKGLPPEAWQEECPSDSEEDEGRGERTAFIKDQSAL
Sequence,furin cleavage Z-score (7.5 min),furin cleavage Z-score (15 min),furin cleavage Z-score (30 min)
CAHQWISSECAGNASASA [HC1141],-0.592 (inactive),-1.1 (inactive),0.453 (inactive)
CAKWEYVVLLAGNASASA [HC518],0.0863 (inactive),-1.74 (inactive),-0.726 (inactive)
CAVPRRSKRIAGNASASA [FS-513],6.01 (active),7.79 (active),6.97 (active)
CAFPMRSKKIAGNASASA [FS-771],-1.66 (inactive),0.142 (inactive),-0.16 (inactive)
CADDERSKRIAGNASASA [FS-221],0.272 (inactive),0.273 (inactive),-0.987 (inactive)
CAANRRMKRIAGNASASA [FS-750],7.06 (active),9.01 (active),7.77 (active)
CALVVRGPPGAGNASASA [FS-1846],-0.565 (inactive),-0.565 (inactive),-0.843 (inactive)
CASLERLRRGAGNASASA [FS-296],0.592 (inactive),0.0398 (inactive),0.764 (inactive)
CAHHHRHHRAAGNASASA [FS-1336],2.38,2.68,3.58 (active)
CAHHHRHRRAAGNASASA [FS-1006],9.03 (active),6.62 (active),5.92 (active)
CALRAWRHRAAGNASASA [HC1619],2.05,0.378 (inactive),0.854 (inactive)
CASHHRHRRGAGNASASA [FS-1410],9.65 (active),10.8 (active),9.31 (active)
CAMKECSQHLAGNASASA [HC1694],-0.048 (inactive),-0.457 (inactive),-0.785 (inactive)
CATTPCSNSWAGNASASA [HC1901],0.617 (inactive),0.249 (inactive),1.55
CAEKKRKFIKAGNASASA [FS-2119],-0.691 (inactive),-0.493 (inactive),-0.629 (inactive)
CARQKREWIKAGNASASA [FS-2752],4.32 (active),5.62 (active),9.03 (active)
CARQKREWVKAGNASASA [FS-2753],3.59 (active),6.92 (active),8.88 (active)
CAMEECWQHLAGNASASA [HC27],1.1,1.46,0.479 (inactive)
CAYSPGEINRAGNASASA [HC1609],-1.45 (inactive),1.01,-0.452 (inactive)
CAEVDCHRPSAGNASASA [HC2351],0.842 (inactive),0.436 (inactive),0.244 (inactive)
CARKKKSISLAGNASASA [FS-1855],0.218 (inactive),1.42,3.47
CARPSRSISLAGNASASA [FS-3027],3.14,4.81 (active),5.36 (active)
CARPSRSGGRAGNASASA [FS-2287],-1.07 (inactive),-0.551 (inactive),-0.606 (inactive)
CATGLIHLHQAGNASASA [HC504],0.174 (inactive),0.0378 (inactive),-0.549 (inactive)
CARISRSISEAGNASASA [FS-2033],7.46 (active),8.18 (active),7.34 (active)

Sequence,furin cleavage Z-score (7.5 min),furin cleavage Z-score (15 min),furin cleavage Z-score (30 min)
CARATRKTSEAGNASASA [HC184],-0.121 (inactive),-1.01 (inactive),-1.25 (inactive)
CARISRSLHQAGNASASA [FS-3190],6.79 (active),8.81 (active),8.11 (active)
CAQGSRSLTPAGNASASA [HC718],0.532 (inactive),-0.507 (inactive),0.396 (inactive)
CADQLEQALDAGNASASA [HC1589],-1.05 (inactive),-1.96 (inactive),-1.11 (inactive)
CATHVTGGSAAGNASASA [HC353],-0.463 (inactive),-0.337 (inactive),-2.02 (inactive)
CAKDVVCCSMAGNASASA [HC2114],0.322 (inactive),0.43 (inactive),-1.58 (inactive)
CADSVDAKPDAGNASASA [CS1],-0.899 (inactive),-0.697 (inactive),-0.815 (inactive)
CARQRRIYKTAGNASASA [FS-2590],-1.61 (inactive),-1.71 (inactive),-0.22 (inactive)
CARQRRVPGNAGNASASA [FS-2768],1.18,-0.0341 (inactive),0.472 (inactive)
CAPTTRVRRRAGNASASA [FS-702],9.76 (active),10.9 (active),9.44 (active)
CAGPGRVRRRAGNASASA [FS-28],8.24 (active),9.49 (active),7.22 (active)
CARQRRVRRRAGNASASA [FS-1160],6.79 (active),6.89 (active),6.35 (active)
CAPSPRQARRAGNASASA [FS-1246],0.263 (inactive),2.43,2.92
CARIKKWLEHAGNASASA [FS-1721],-1.04 (inactive),0.181 (inactive),1.15
CAMEEESQHLAGNASASA [HC13],1.19,0.958 (inactive),0.124 (inactive)
CATTPCSGSFAGNASASA [HC1927],-0.645 (inactive),-1.19 (inactive),0.309 (inactive)
CAVSCQRGYKAGNASASA [HC1165],-0.75 (inactive),0.637 (inactive),1.1
CARFRRIRGEAGNASASA [FS-2491],-0.28 (inactive),-0.376 (inactive),-0.341 (inactive)
CADHEVVTSTAGNASASA [HC2295],0.352 (inactive),-1.49 (inactive),1.29
CARFRRSRRTAGNASASA [FS-2666],7.49 (active),8.92 (active),6.66 (active)
CAEVVTSTWTAGNASASA [HC2258],2.11,-0.469 (inactive),0.353 (inactive)
CAEAYRSRRTAGNASASA [FS-1116],1.35,1.26,3.71 (active)
CAMEECSQHTAGNASASA [HC1778],-0.696 (inactive),1.17,0.869 (inactive)
CADHWRSRRTAGNASASA [FS-646],2.11,1.9,3.67 (active)
